Results taken from the supplement of paper PMC4206461.
A number with no mark means an inactive call.

The compounds below were run on Pseudomonas aeruginosa PA14 dppA1-A5 penta mutant + pBBR5.DppA1 (PA14_58350) (assay: respiration area under curve with compound as sole nitrogen source, 24 h (OmniLog AUC (arbitrary units)); higher = more respiration / better utilisation as nitrogen source, active = 2000 or more).
Procedure: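 Biolog Phenotype MicroArray plates PM6-PM8: each di/tripeptide is the sole nitrogen source. Tetrazolium reduction was read in the OmniLog for 24 h at 37°C and summarised as area under the respiration curve (arbitrary units). Values below 2000 count as no respiration. Strain is the SBP penta mutant complemented with DppA1 on a plasmid under its native promoter. Lys/His/Cys peptides are excluded.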

Q: How did the “respiration area under curve” value turn out when `C[C@H](N)C(=O)N[C@@H](CCCN=C(N)N)C(=O)O` (plate: PM6) was run?
A: 9300 (active)

Q: How did the “respiration area under curve” value turn out when `C[C@H](O)[C@@H](NC(=O)CN)C(=O)O` (plate: PM8) was run?
A: 0

Q: For `CC(C)C[C@H](N)C(=O)N[C@@H](CO)C(=O)O` (plate: PM7), which “respiration area under curve” value is on record?
A: 12700 (active)

Q: How did the “respiration area under curve” value turn out when `CC(C)[C@H](NC(=O)[C@@H](N)Cc1ccc(O)cc1)C(=O)O` (plate: PM8) was run?
A: 6630 (active)

Q: `C[C@H](N)C(=O)N[C@@H](CC(N)=O)C(=O)O` (plate: PM6) was tested. Which “respiration area under curve” value did it give?
A: 7840 (active)

Q: Which “respiration area under curve” value does the source give for `CC[C@H](C)[C@H](N)C(=O)N1CCC[C@H]1C(=O)O` (plate: PM6) here?
A: 5060 (active)

Q: With `N[C@@H](CCC(=O)O)C(=O)N[C@@H](CCC(=O)O)C(=O)O` (plate: PM6) as the compound, how does the “respiration area under curve” value read?
A: 263

Q: How did the “respiration area under curve” value turn out when `C[C@@H](O)[C@H](N)C(=O)N[C@@H](CO)C(=O)O` (plate: PM8) was run?
A: 5330 (active)

Q: `CC(C)[C@H](NC(=O)[C@@H](N)Cc1ccccc1)C(=O)O` (plate: PM8) was tested. Which “respiration area under curve” value did it give?
A: 5720 (active)

What follows are compounds tested on Pseudomonas aeruginosa PA14 dppBCDF deletion mutant (assay: respiration area under curve with compound as sole nitrogen source, 24 h (OmniLog AUC (arbitrary units)); higher = more respiration / better utilisation as nitrogen source, active = 2000 or more; extreme values may be limits of the assay).
Procedure: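 Biolog Phenotype MicroArray plates PM6-PM8: each di/tripeptide is the sole nitrogen source. Tetrazolium reduction was read in the OmniLog every 15 min for 24 h at 37°C and summarised as area under the respiration curve (arbitrary units). Values below 2000 count as no respiration. Strain is the dipeptide ABC transporter deletion mutant.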

Q: For `N[C@@H](Cc1ccc(O)cc1)C(=O)N[C@@H](CCC(=O)O)C(=O)O` (plate: PM7), which “respiration area under curve” value is on record?
A: 277

Q: Which “respiration area under curve” value does the source give for `NC(N)=NCCC[C@H](NC(=O)[C@@H](N)Cc1c[nH]c2ccccc12)C(=O)O` (plate: PM7) here?
A: 11800 (active)

Q: For `C[C@H](N)C(=O)N[C@@H](CCCN=C(N)N)C(=O)O` (plate: PM6), which “respiration area under curve” value is on record?
A: 9770 (active)

Q: `C[C@H](O)[C@@H](NC(=O)CN)C(=O)O` (plate: PM8) was tested. Which “respiration area under curve” value did it give?
A: 0

Q: With `CC(C)C[C@H](N)C(=O)N[C@@H](CO)C(=O)O` (plate: PM7) as the compound, how does the “respiration area under curve” value read?
A: 11800 (active)

Q: How did the “respiration area under curve” value turn out when `N[C@@H](Cc1ccccc1)C(=O)N[C@@H](CCC(=O)O)C(=O)O` (plate: PM8) was run?
A: 0

Q: With `CC[C@H](C)[C@H](NC(=O)[C@@H](N)C(C)C)C(=O)O` (plate: PM7) as the compound, how does the “respiration area under curve” value read?
A: 842

Q: `C[C@H](NC(=O)[C@@H](N)CCCN=C(N)N)C(=O)O` (plate: PM6) was tested. Which “respiration area under curve” value did it give?
A: 8890 (active)

Q: `NCC(=O)NCC(=O)N[C@@H](Cc1ccccc1)C(=O)O` (plate: PM8) was tested. Which “respiration area under curve” value did it give?
A: 0

Q: With `C[C@@H](O)[C@H](N)C(=O)N[C@@H](CCC(=O)O)C(=O)O` (plate: PM7) as the compound, how does the “respiration area under curve” value read?
A: 34.2

Q: `C[C@H](N)C(=O)N[C@@H](Cc1ccc(O)cc1)C(=O)O` (plate: PM6) was tested. Which “respiration area under curve” value did it give?
A: 4510 (active)

Q: Which “respiration area under curve” value does the source give for `C[C@@H](O)[C@H](NC(=O)CN)C(=O)O` (plate: PM6) here?
A: 15.8

Q: For `CC[C@H](C)[C@H](N)C(=O)N[C@@H](Cc1ccc(O)cc1)C(=O)O` (plate: PM6), which “respiration area under curve” value is on record?
A: 11

Q: Which “respiration area under curve” value does the source give for `CC(C)[C@H](NC(=O)[C@@H](N)Cc1ccc(O)cc1)C(=O)O` (plate: PM8) here?
A: 5040 (active)

Q: With `N[C@@H](CO)C(=O)N1CCC[C@H]1C(=O)O` (plate: PM7) as the compound, how does the “respiration area under curve” value read?
A: 0

Q: Which “respiration area under curve” value does the source give for `CC(C)C[C@H](NC(=O)[C@@H](N)CC(C)C)C(=O)O` (plate: PM6) here?
A: 1380

Q: For `NC(=O)CC[C@H](NC(=O)[C@@H](N)CCC(N)=O)C(=O)O` (plate: PM6), which “respiration area under curve” value is on record?
A: 4130 (active)

Q: With `CC[C@H](C)[C@H](NC(=O)[C@@H](N)CCCN=C(N)N)C(=O)O` (plate: PM6) as the compound, how does the “respiration area under curve” value read?
A: 8310 (active)

Q: Which “respiration area under curve” value does the source give for `C[C@H](N)C(=O)N[C@@H](CC(N)=O)C(=O)O` (plate: PM6) here?
A: 6980 (active)

Q: `N[C@@H](Cc1ccc(O)cc1)C(=O)N[C@@H](Cc1ccccc1)C(=O)O` (plate: PM7) was tested. Which “respiration area under curve” value did it give?
A: 3450 (active)

Q: `O=C(O)CNC(=O)[C@@H]1CCCN1` (plate: PM7) was tested. Which “respiration area under curve” value did it give?
A: 217

Q: For `CC[C@H](C)[C@H](N)C(=O)N1CCC[C@H]1C(=O)O` (plate: PM6), which “respiration area under curve” value is on record?
A: 0

Q: How did the “respiration area under curve” value turn out when `CC(C)[C@H](N)C(=O)N1CCC[C@H]1C(=O)O` (plate: PM8) was run?
A: 0

Q: For `O=C(O)[C@@H]1CCCN1C(=O)[C@@H]1CCCN1` (plate: PM7), which “respiration area under curve” value is on record?
A: 0

Q: For `C[C@H](NC(=O)[C@@H](N)Cc1ccc(O)cc1)C(=O)O` (plate: PM7), which “respiration area under curve” value is on record?
A: 8840 (active)

Q: For `N[C@@H](CCC(=O)O)C(=O)N[C@@H](CCC(=O)O)C(=O)O` (plate: PM6), which “respiration area under curve” value is on record?
A: 0

Q: With `CSCCC(N)C(=O)NC(CCCN=C(N)N)C(=O)O` (stereo not drawn) (plate: PM7) as the compound, how does the “respiration area under curve” value read?
A: 13000 (active)

Q: Which “respiration area under curve” value does the source give for `CC(C)C[C@H](NC(=O)[C@H](CC(C)C)NC(=O)[C@@H](N)CC(C)C)C(=O)O` (plate: PM8) here?
A: 1800

Q: Which “respiration area under curve” value does the source give for `CC(C)C[C@H](NC(=O)[C@@H](N)Cc1ccc(O)cc1)C(=O)O` (plate: PM7) here?
A: 5310 (active)
